Compound activity deposited in PubChem by National Center for Advancing Translational Sciences (NCATS).
Sampled rows, rich in hits. Any-hit rate of the full collection: about 2.4%.
FEN1 inhibitor: human FEN1 inhibition | Recombinant FEN1 flap cleavage, fluorescence, 15 min | P39748 | 390,000 tested, 0.35% active | Potency, µM (series often up to 114 µM), without a hit: at the top dose activity change, negative = inhibition, usual class: inhibitors; note: % is set by controls: 0 for no effect and ±100 for the full control effect; nearly all actives have a fitted effect of over 65% in size
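With each library titrated from low to high concentration, compounds met 10 nM FEN1 for 15 min at room temperature before 50 nM substrate was added; readings at 0 and 15 min fed four-parameter Hill curve fits.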
POLH inh: blocks human DNA polymerase eta activity | Q9Y253 | recombinant Pol eta, fluorescent DNA replication assay | Potency, µM (doses to about 114 µM), without a hit: at the top dose activity change, negative = inhibition, actives largely listed as inhibitors | 390,000 tested, 1.2% active | AID 588591; note: % is set by controls: 0 for no effect and ±100 for the full control effect
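Pol eta at 10 nM preincubated with compounds 15 min at room temperature; reaction started with fluorescent substrate (50 nM final) and read kinetically at 0 and 10 min.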
WRN helicase inh-1: blocks human WRN helicase; WRN helicase unwinding, fluorescent forked duplex, kinetic; Potency, µM (top dose mostly 114 µM), without a hit: top-dose activity change, negative = inhibition, most hits filed as inhibitors; 360,000 tested, 0.46% active; AID 651768; note: % is set by controls: 0 for no effect and ±100 for the full control effect; nearly all actives have a fitted effect of over 55% in size
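Kinetic fluorescence helicase assay: unwinding of a quenched forked DNA duplex (100 nM final) with 2 mM ATP final raises red fluorescence (525/598 nm). Compounds sat 15 min at room temperature with 20 nM WRN beforehand.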
Pol beta inh: DNA polymerase beta (human) inhibition; P06746; AID 485314; Potency, µM (series often up to 114 µM), for inactives: at the top dose activity change, negative = inhibition, usual class: inhibitors; Pol beta primer extension/strand displacement, fluorescence kinetic; 340,000 tested, 1.3% active; note: % is set by controls: 0 for no effect and ±100 for the full control effect
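Homogeneous kinetic assay of primer extension and strand displacement by 10 nM Pol beta, preincubated 15 min at room temperature with compound before 50 nM substrate (final) was added. Read at 0 and 10 min; four-parameter Hill fit.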
Pol kappa inh: blocks human DNA polymerase kappa activity | Q9UBT6 | purified Pol kappa, fluorescent DNA synthesis assay, 10 min | Potency, µM (highest dose often 107 µM), for inactives: at the top dose activity, negative = inhibition, hits mostly inhibitors | 400,000 tested, 0.53% active; note: % is set by controls: 0 for no effect and ±100 for the full control effect
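Here, compound and 10 nM enzyme are combined for 15 min at room temperature; adding 50 nM substrate (final) starts DNA synthesis, tracked by fluorescence at 0 and 10 min against buffer-only wells.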
POLI inh: blocks human DNA polymerase iota activity; Potency, µM (doses to about 115 µM), without a hit: at the highest dose activity, negative = inhibition, usual class: inhibitors; Pol iota fluorescent replication assay, 10 min; Q9UNA4; 390,000 tested, 1% active
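Fluorescent replication assay read twice, at 0 min and 10 min after adding 50 nM (final) substrate. Enzyme (10 nM) and compounds were first incubated 15 min at room temperature; enzyme-free buffer wells were negative controls.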
WRN helicase inh-2: WRN helicase inhibition, cherry-pick retest | shares compounds with WRN helicase inh-1 | WRN helicase DNA unwinding, fluorescence kinetic | Potency, µM (series often up to 57.1 µM), inactives show at the top dose activity, negative = inhibition, most hits filed as inhibitors | 610 tested, 63% active | AID 720497; note: nearly all actives have a fitted effect of over 65% in size
TO displacement: DNA binding via thiazole orange displacement | shares compounds with WRN helicase inh-1 | thiazole orange DNA binding displacement, fluorescence | Potency, µM (highest dose often 57.1 µM), inactives show top-dose activity change, negative = inhibition, usual class: inhibitors | 610 tested, 10% active;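 note: drop in dye fluorescence marks compound binding to DNA; % is set by controls: 0 for no effect and ±100 for the full control effect; nearly all actives have a fitted effect of over 60% in size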
BLM counter: blocks human BLM helicase in WRN counterscreen; shares compounds with WRN helicase inh-1; Potency, µM (doses to about 57.1 µM), without a hit: at the highest dose activity change, negative = inhibition, actives largely listed as inhibitors; 610 tested, 60% active; AID 720503; Recombinant BLM helicase DNA unwinding, red fluorescence; note: nearly all actives have a fitted effect of over 60% in size
The depositor's hits bear a star; ! = not active in a repeat; [ ] = remark or other dose. Calls come from the whole dose curve; as a rule, active = well fitted curve in the direction sought with a large enough effect; inconclusive = small, poorly fitted or top-dose-only effect, or another doubt; inactive = no such curve, though single readings can be large; an effect the other way counts as inactive or inconclusive. Potency is the fitted concentration of half-maximal effect.

Results for Cc1ccc(S(=O)(=O)Nc2cc(=O)[nH]c(SCC(=O)Nc3ccccc3Cl)n2)cc1 ?
FEN1 inhibitor: -3%; POLH inh: -21%; WRN helicase inh-1: -4%; Pol beta inh: inconclusive; Pol kappa inh: 5%; POLI inh: -14%

Results for COc1cc(/C=C2\SC(=S)N(NC(=O)c3cccc(O)c3)C2=O)ccc1O ?
FEN1 inhibitor: inconclusive; POLH inh: inconclusive; WRN helicase inh-1: 32µM*; Pol beta inh: 16µM*; Pol kappa inh: -40%; POLI inh: 40µM*; WRN helicase inh-2: 22µM*; TO displacement: 3.8µM*; BLM counter: 22µM*

What do the screens show for `CC(C)N1CCc2c(sc(NC(=O)c3cc4cc([N+](=O)[O-])ccc4s3)c2C(N)=O)C1`?
FEN1 inhibitor: inconclusive; POLH inh: -19%; WRN helicase inh-1: 79µM*; Pol beta inh: -22%; Pol kappa inh: -27%; POLI inh: 26%; WRN helicase inh-2: 17µM*; TO displacement: 17µM*; BLM counter: 14µM*

What do the screens show for `N=C1S/C(=C\c2ccco2)C(=O)N1c1ccc2c(c1)OCO2`?
FEN1 inhibitor: -14%; POLH inh: 35µM*; WRN helicase inh-1: inconclusive; Pol beta inh: 20µM*; Pol kappa inh: inconclusive; POLI inh: 325%; WRN helicase inh-2: inconclusive; TO displacement: -30%; BLM counter: 19µM*

How did COc1ccc(OC)c(NC(=O)CSc2ccnc(=O)[nH]2)c1 do in these assays?
FEN1 inhibitor: -2%; POLH inh: -8%; Pol beta inh: -6%; Pol kappa inh: -4%[60.1 µM]; POLI inh: 9%

Results for COC(=O)c1ccc(CCc2cc(O)c(Br)cc2O)cc1 ?
FEN1 inhibitor: 8%; POLH inh: -22%; WRN helicase inh-1: 25µM*; Pol kappa inh: -12%; POLI inh: -12%; WRN helicase inh-2: -27%; TO displacement: -11%; BLM counter: inconclusive

Results for CC(=O)NC1C(=O)N(CCN2CCOCC2)c2ccc(Cl)cc21 (stereo not drawn) ?
FEN1 inhibitor: inconclusive; POLH inh: inconclusive; WRN helicase inh-1: 22µM*; Pol beta inh: 35%; Pol kappa inh: -16%; POLI inh: inconclusive; WRN helicase inh-2: -10%; TO displacement: -12%; BLM counter: -30%

What do the screens show for `CC(=O)NC1[C@H](O)C[C@@](O)(C(=O)O)O[C@H]1[C@H](O)[C@H](O)CO` (stereo partly drawn)?
Pol kappa inh: 5%[19.4 µM]

Results for COc1ccc(NC(=O)c2oc3ccccc3c2NC(=O)c2cc(C)cc(C)c2)c(OC)c1 ?
FEN1 inhibitor: -4%; POLH inh: -15%; Pol beta inh: 27%; Pol kappa inh: 6%; POLI inh: 26%

What do the screens show for `O=[N+]([O-])c1cc2c(c3cccnc13)COCO2`?
FEN1 inhibitor: -8%; POLH inh: 10µM*; WRN helicase inh-1: inconclusive; Pol kappa inh: -21%; POLI inh: 40µM*; WRN helicase inh-2: inconclusive; TO displacement: -29%; BLM counter: 15µM*
